Sfp inh: Sfp phosphopantetheinyl transferase inhibition | Biochemical Sfp PPTase activity, qHTS | 310,000 compounds, 3.5% hits | Q9F4F7 | AID 1490 | Potency, µM, for inactives: largest response in the series, negative = inhibition, usual class: inhibitors;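 further: the enzyme is Sfp with the accession as filed and its product quenches rhodamine fluorescence; 0% = enzyme reaction without inhibitor and -100% = no enzyme wells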
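Fluorescence-quenching assay with 15 nM Sfp, 5 uM rhodamine-CoA and 12.5 uM BHQ-2-labelled ybbR peptide in pH 7.6 Hepes/MgCl2 buffer. Enzyme was pre-incubated with compound for 15 min at room temperature. Rate was taken from the 30-min fluorescence change (525/598 nm).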
BAZ2B block: BAZ2B (human) inhibition; Potency, µM (titrated, usually from 114 µM), for inactives: top-dose activity change, negative = inhibition, usual class: inhibitors; AID 504333; 360,000 compounds, 4.4% hits; Q9UIF8; AlphaScreen BAZ2B-H3K14Ac peptide displacement; further: on the % scale 0 is the no-effect control and ±100 the full control effect; nearly all actives have a fitted effect of over 60% in size
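AlphaScreen luminescence quantifies BAZ2B engagement of H3K14Ac peptide; the protein and biotinylated peptide are both at 50 nM final, buffer PBS pH 7.4 with 0.01% Tween-20, all steps at room temperature.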
G9a block: G9a (human) methyltransferase inhibition; Q96KQ7; G9a H3K9 monomethylation, AlphaScreen, 2 h; Potency, µM (highest dose often 102 µM), for inactives: top-dose activity, negative = inhibition, hits mostly inhibitors; 350,000 compounds, 8.8% hits; further: on the % scale 0 is the no-effect control and ±100 the full control effect; nearly all actives have a fitted effect of over 75% in size
Target sequence (Q96KQ7 913-1193 limits assumed): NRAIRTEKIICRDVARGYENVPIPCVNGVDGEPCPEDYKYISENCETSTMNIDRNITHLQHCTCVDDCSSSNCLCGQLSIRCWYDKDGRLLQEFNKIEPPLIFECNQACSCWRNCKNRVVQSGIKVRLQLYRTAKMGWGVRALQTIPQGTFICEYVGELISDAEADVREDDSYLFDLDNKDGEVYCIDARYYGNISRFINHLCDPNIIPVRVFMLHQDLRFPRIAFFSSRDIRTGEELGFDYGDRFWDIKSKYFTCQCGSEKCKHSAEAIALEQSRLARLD
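G9a (20 nM) preincubated 15 min RT with compounds, then 500 nM biotinylated H3K9 peptide and 20 uM SAM added; 2 h RT reaction. Monomethyl-H3K9 product detected by AlphaScreen with anti-H3K9me1 antibody, streptavidin donor and anti-rabbit IgG acceptor beads.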
HP1b binding inh: HP1-beta chromodomain-methylated histone interaction inhibition; AlphaScreen HP1-beta / biotin-H3K9me3 peptide binding; Potency, µM (doses to about 114 µM), for the others: top-dose activity change, negative = inhibition, most hits filed as inhibitors; AID 540317; 390,000 compounds, 0.56% hits; P83916; further: nearly all actives have a fitted effect of over 70% in size
Target sequence (P83916 whole entry, looked up): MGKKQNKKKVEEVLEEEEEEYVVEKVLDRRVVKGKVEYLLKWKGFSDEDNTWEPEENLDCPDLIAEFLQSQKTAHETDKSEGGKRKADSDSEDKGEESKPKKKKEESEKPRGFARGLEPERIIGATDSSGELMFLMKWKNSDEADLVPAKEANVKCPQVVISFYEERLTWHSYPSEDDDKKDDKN
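AlphaScreen: HP1-beta (50 nM) preformed 30 min with biotin-H3(1-18)K9me3 peptide (50 nM) in PBS pH 7.4, 0.01% Tween-20. Compound added for 30 min at RT, then streptavidin donor/nickel chelate acceptor beads (10 ug/mL) for 30 min.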
JMJD2A Tudor inh: inhibitors of human JMJD2A Tudor domain | 390,000 compounds, 4.4% hits | AlphaScreen JMJD2A-Tudor / H3K4me3 peptide binding | AID 504339 | Potency, µM (highest dose often 114 µM), inactives show at the top dose activity change, negative = inhibition, usual class: inhibitors | O75164; further: on the % scale 0 is the no-effect control and ±100 the full control effect; nearly all actives have a fitted effect of over 50% in size
The depositor's hits bear a star; [ ] = another dose, or the depositor's remark. Only some compounds are listed: those with a hit (about 12% of all), similar ones and a draw of the others. The call rests on the fitted dose curve; in most records, active means well fitted curve in the direction sought with a large enough effect; inconclusive means small, poorly fitted or top-dose-only effect, or another doubt; inactive means no such curve, though single readings can be large; an effect the other way counts as inactive or inconclusive. Potency means the concentration at half of the fitted maximal effect.

For COc1ccccc1-c1cc(-c2ccc(C)cc2)nc(SCc2nnc(-c3ccccc3)o2)c1C#N the results were Sfp inh inconclusive, BAZ2B block 11%, G9a block 11µM*, HP1b binding inh -26% and JMJD2A Tudor inh -22%.
Screening O=C(Oc1ccccc1F)c1ccc2c(=O)n3c(nc2c1)CCC3 returned BAZ2B block -1%, G9a block 63µM*, HP1b binding inh 18% and JMJD2A Tudor inh -12%.
`O=c1c2c3c(sc2nc2n1CCC2)CCC3` gave Sfp inh 5%, BAZ2B block -1%, G9a block 5%[59 µM], HP1b binding inh 41% and JMJD2A Tudor inh -14%.
Cc1c(NC(=S)N/N=C/c2ccc([N+](=O)[O-])cc2O)c(=O)n(-c2ccccc2)n1C was read as Sfp inh 31%, BAZ2B block 14µM*, G9a block 2%, HP1b binding inh 29% and JMJD2A Tudor inh 45µM*.
`Oc1ccc(-c2n[nH]c(=S)n2-c2ccc3c(c2)OCCO3)cc1` gave Sfp inh 79µM*, BAZ2B block inconclusive, G9a block 0.71µM*, HP1b binding inh -16% and JMJD2A Tudor inh inconclusive.
COC(=O)C1CCCN1C(=O)C12CC3CC(CC(C3)C1)C2 (stereo not drawn) was read as Sfp inh 17%, BAZ2B block -18%, G9a block 13%, HP1b binding inh 42% and JMJD2A Tudor inh -13%.
Screening COc1ccc(CCNC(=O)c2ccc3c(c2)NC(=O)C(C(C)C)N3)cc1OC (stereo not drawn) returned Sfp inh 14%, BAZ2B block 2%, G9a block 3%, HP1b binding inh 8% and JMJD2A Tudor inh -6%.
Screening Cc1ccc(C2=NN(CCC(=O)NCCc3cccc(C)c3)C(=O)CC2)cc1 returned BAZ2B block -10%, G9a block 0%[59 µM], HP1b binding inh 30% and JMJD2A Tudor inh -25%.
Screening CN(C)C(=S)NC1CCS(=O)(=O)C1 (stereo not drawn) returned Sfp inh 18%, BAZ2B block -13%, G9a block 4%, HP1b binding inh 43% and JMJD2A Tudor inh -8%[11.4 µM].
For O=C1CS/C(=N\N=C\c2ccco2)N1c1ccccc1 the results were Sfp inh -6%, BAZ2B block 50µM*, G9a block inconclusive, HP1b binding inh 2% and JMJD2A Tudor inh inconclusive.
NC(=S)NNc1c(F)c(F)c(F)c(F)c1F was read as Sfp inh 40µM*, BAZ2B block -21%, G9a block 35µM*, HP1b binding inh inconclusive and JMJD2A Tudor inh inconclusive.
`COCCNCCCCOc1ccc(Br)cc1C` gave Sfp inh -20%, BAZ2B block 50µM*, G9a block 5.6µM*, HP1b binding inh inconclusive and JMJD2A Tudor inh 1.1µM*.
`Cc1ccc(C(=O)N2CCN(c3cccc(C)c3C)CC2)o1` gave Sfp inh 0%, BAZ2B block -37%, G9a block 71µM*, HP1b binding inh -6% and JMJD2A Tudor inh -7%.
O=C(NCCN1CCOCC1)c1cccnc1SCc1ccccc1Cl was read as Sfp inh 1%, BAZ2B block 2%, G9a block -23%, HP1b binding inh 27% and JMJD2A Tudor inh -14%.
O=C(NCCn1c(C(F)(F)F)nc2ccccc21)[C@H]1CCCN1c1nc(CN2CCCCC2)cs1 was read as Sfp inh 14%, BAZ2B block 1%, G9a block -27%, HP1b binding inh 34% and JMJD2A Tudor inh -12%.
Screening O=C(CCCOc1ccc(Cl)cc1)Nc1ccc(N2CCOCC2)cc1 returned Sfp inh -3%, BAZ2B block -13%, G9a block -27%, HP1b binding inh 10% and JMJD2A Tudor inh -29%.
`COCCNC(=O)c1cc2c(Cl)nc3ccc(C)cc3c2s1` gave BAZ2B block 5%, G9a block 10%[59 µM], HP1b binding inh 43% and JMJD2A Tudor inh 5%.
For CC(=O)N1CCc2cc(S(=O)(=O)CCC(=O)N3CCN(c4ccccc4F)CC3)ccc21 the results were Sfp inh 12%, BAZ2B block -33%, G9a block 6%[59 µM], HP1b binding inh 79% and JMJD2A Tudor inh -10%.
COc1cc(/C=C2\SC(N3CCc4ccccc4C3)=NC2=O)cc(OC)c1OC was read as Sfp inh inconclusive, BAZ2B block -1%, G9a block inconclusive, HP1b binding inh 37% and JMJD2A Tudor inh -5%.
